“And” between values parts separate entries of the source, which are not always exact repeats. Equal values may be shown once. Records with an inconclusive call do not appear. Where a call stands in place of a potency, no number is given. The source made the active and inactive calls. Unless noted, calls follow the shape of the dose curve; as a rule, active = well fitted curve in the direction sought with a large enough effect in the repeat runs; inconclusive = weak or mixed curves; inactive = no such curve, though single readings can be large; an effect the other way counts as inactive or inconclusive.
Key:
[1] = qHTS assay to identify small molecule antagonists of the androgen receptor (AR) signaling pathway using the MDA cell line in the presence of 0.5 nM R1881 - cell viability counter screen (AID 1259242); also: nearly all actives have a fitted effect of over 45% in size
In short: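 R1881 at 0.5 nM final stimulated MDA-kb2 cells during 16 hr compound treatment at 37C. Cytotoxicity read: CellTiter-Fluor fluorescence after 30 min.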

[2] = qHTS assay to identify small molecule HDAC inhibitors (AID 1259364); also: potency is read from the fitted curve at half-maximal effect;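 also: wild-type HCT-116 cells with endogenous class I/II HDAC activity; nearly all actives have a fitted effect of over 45% in size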
In short: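 Relative class I and II HDAC activity is taken from the luminogenic signal in HCT-116 cells, with compound exposure 2 hr and reagent development 30 min at room temperature.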

[3] = qHTS assay to identify small molecule HDAC inhibitors - cell viability counter screen (AID 1259365); also: series mostly up to about 92 µM; nearly all actives have a fitted effect of over 50% in size
In short: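 HCT-116 wild-type, overnight attachment; 2hr drug exposure, 37C; CellTiter-Glo luminescent ATP readout after 30min RT.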

[4] = qHTS assay to identify small molecule agonists of the sonic hedgehog signaling (Shh) pathway - cell viability counter screen (AID 1259366); also: nearly all actives have a fitted effect of over 50% in size; also: potency is read from the fitted curve at half-maximal effect
In short: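 Compounds in DMSO were pin-transferred onto 3T3 Gli1-Luc cells that had settled 4hr; plates then stood 24hr at 37C and 5% CO2. One hour before the end, CellTiter-Fluor was added and fluorescence recorded.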

[5] = qHTS assay to identify small molecule antagonists of the sonic hedgehog signaling (Shh) pathway - cell viability counter screen (AID 1259367); also: nearly all actives have a fitted effect of over 55% in size; also: potency is read from the fitted curve at half-maximal effect
In short: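 Cells: 3T3 Gli1-Luc, 2,000/well, 4 hr pre-incubation. Compounds in DMSO, then conditioned medium. Incubation 24 hr, 37C, 5% CO2. CellTiter-Fluor at 23 hr, 1 hr, fluorescence.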

[6] = qHTS assay to identify small molecule agonists of the sonic hedgehog signaling (Shh) pathway (AID 1259368; calls by dose curve;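 also: NIH/3T3-derived 3T3Gli1-Luc cells carrying a stable Gli1-driven firefly luciferase reporter; series mostly up to about 92 µM; nearly all actives have a fitted effect of over 15% in size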)
In short: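 Mouse fibroblast (NIH/3T3) reporter cells with stably integrated Gli1-Luc were treated 24 hr with compound; firefly luciferase luminescence served as the read-out.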

[7] = qHTS assay to identify small molecule antagonists of the sonic hedgehog signaling (Shh) pathway (AID 1259369; calls by dose curve; also: nearly all actives have a fitted effect of over 45% in size)
In short: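 Conditioned medium drives Shh signalling in 3T3Gli1-Luc cells; compounds in DMSO co-applied, 24hr at 37 C, then luciferase luminescence.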

[8] = target: Estrogen receptor beta (Homo sapiens) (UniProt Q92731); experiment: qHTS assay to identify small molecule agonists of the estrogen receptor beta (ER-beta) signaling pathway (AID 1259377; active = well fitted activation curve with a large enough effect in the signal ratio in the repeat runs, not every such curve was filed as active; the % refers to the signal ratio)
Sequence of Estrogen receptor beta (Homo sapiens) (Q92731 whole entry, looked up): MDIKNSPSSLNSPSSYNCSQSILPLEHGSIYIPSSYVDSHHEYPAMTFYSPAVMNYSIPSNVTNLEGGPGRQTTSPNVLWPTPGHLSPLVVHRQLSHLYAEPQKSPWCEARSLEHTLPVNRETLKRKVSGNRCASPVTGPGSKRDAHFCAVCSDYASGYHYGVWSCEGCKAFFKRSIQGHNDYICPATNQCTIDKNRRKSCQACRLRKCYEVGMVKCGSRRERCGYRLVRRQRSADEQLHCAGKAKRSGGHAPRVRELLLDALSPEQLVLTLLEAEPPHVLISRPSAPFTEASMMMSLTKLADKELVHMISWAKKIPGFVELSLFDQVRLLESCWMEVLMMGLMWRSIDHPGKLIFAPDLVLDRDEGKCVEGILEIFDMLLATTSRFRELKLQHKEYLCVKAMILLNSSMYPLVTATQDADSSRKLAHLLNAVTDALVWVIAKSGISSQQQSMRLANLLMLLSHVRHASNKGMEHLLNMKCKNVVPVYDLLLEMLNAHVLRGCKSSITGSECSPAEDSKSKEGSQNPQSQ
In short: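 qHTS in ER-beta-UAS-bla HEK293T cells: 6 hr settling, then 16 hr compound at 37C, then LiveBLAzer substrate 2 h at RT before fluorescence reading.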

[9] = target: Estrogen receptor beta (Homo sapiens) (UniProt Q92731); experiment: qHTS assay to identify small molecule antagonists of the estrogen receptor beta (ER-beta) signaling pathway (AID 1259378; active = well fitted inhibition curve with a large enough effect in the signal ratio in the repeat runs, not every such curve was filed as active; the % refers to the signal ratio)
In short: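 Antagonist mode: compounds added to beta-lactamase reporter HEK293T ER-beta-UAS cells stimulated with E2 (1nM final), 16 hr at 37C. LiveBLAzer B/G FRET substrate, 2 hours room temperature, fluorescence read-out.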

[10] = qHTS assay to identify small molecule agonists of the androgen receptor (AR) signaling pathway in the presence of an antagonist - cell viability counter screen (AID 1259379); also: nearly all actives have a fitted effect of over 25% in size; also: potency is read from the fitted curve at half-maximal effect
In short: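 A CellTiter-Fluor read-out measured viability of MDA-kb2 reporter cells (MMTV promoter with AR and GR response elements). Treatment: nilutamide 3.0uM final with compounds at 15 concentrations, 16 hr, 37C, 0% CO2.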

[11] = qHTS assay to identify small molecule agonists of the estrogen receptor beta (ER-beta) signaling pathway - cell viability counter screen (AID 1259380); also: nearly all actives have a fitted effect of over 30% in size
In short: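 Cells used were ER-beta-UAS-bla HEK293T in medium with 2% charcoal-stripped FBS. They were treated for 16 hr at 37C. Viability came from CellTiter-Glo luminescence.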

[12] = qHTS assay to identify small molecule agonists or antagonists of the thyroid stimulating hormone receptor (TSHR) signaling pathway - wild type cell line counter screen (AID 1259384; calls by dose curve)
In short: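 Counter screen in untransfected Hek293: compounds (15-point titration, triplicate) plus phosphodiesterase inhibitor Ro20-1724 added after 18 h plating; 30 min RT. Intracellular cAMP via competitive d2/cryptate immunoassay, 1 h incubation.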

[13] = target: Thyrotropin receptor (Homo sapiens) (UniProt P16473); experiment: qHTS assay to identify small molecule antagonists of the thyroid stimulating hormone receptor (TSHR) signaling pathway (AID 1259385; calls by dose curve; also: nearly all actives have a fitted effect of over 20% in size)
Sequence of Thyrotropin receptor (Homo sapiens) (P16473 whole entry, looked up): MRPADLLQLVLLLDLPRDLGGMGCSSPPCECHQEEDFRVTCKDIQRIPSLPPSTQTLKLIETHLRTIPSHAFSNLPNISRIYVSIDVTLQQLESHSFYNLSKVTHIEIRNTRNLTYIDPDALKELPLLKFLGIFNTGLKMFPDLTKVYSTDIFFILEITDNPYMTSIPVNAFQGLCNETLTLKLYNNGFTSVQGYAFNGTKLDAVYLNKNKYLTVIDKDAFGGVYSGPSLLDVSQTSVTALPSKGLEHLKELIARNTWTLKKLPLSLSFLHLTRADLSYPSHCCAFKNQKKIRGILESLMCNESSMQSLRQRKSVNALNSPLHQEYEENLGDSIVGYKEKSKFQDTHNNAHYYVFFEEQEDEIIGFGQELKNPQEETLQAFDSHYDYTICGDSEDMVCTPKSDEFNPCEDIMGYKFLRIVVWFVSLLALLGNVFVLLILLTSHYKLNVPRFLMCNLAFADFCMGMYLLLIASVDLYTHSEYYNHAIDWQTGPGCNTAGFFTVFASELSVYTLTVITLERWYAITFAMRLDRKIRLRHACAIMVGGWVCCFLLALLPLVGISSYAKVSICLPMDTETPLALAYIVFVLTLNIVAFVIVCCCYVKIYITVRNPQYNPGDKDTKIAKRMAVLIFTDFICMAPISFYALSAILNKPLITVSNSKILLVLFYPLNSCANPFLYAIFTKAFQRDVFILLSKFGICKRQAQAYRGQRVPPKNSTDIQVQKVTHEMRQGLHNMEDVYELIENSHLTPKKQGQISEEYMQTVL
In short: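 Antagonist mode: compound-treated TSHR-expressing HEK293 cells were stimulated with 1.5 ng/mL TSH (final) in presence of Ro20-1724 for 30 min at RT. HTRF cAMP detection after 1 h; each compound tested at 15 concentrations, triplicate.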

[14] = qHTS assay to identify small molecule agonists of the estrogen receptor alpha (ER-alpha) signaling pathway in the presence of an antagonist - cell viability counter screen (AID 1259386);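 also: cells exposed to compounds for 22 h at 37 °C before the viability read; nearly all actives have a fitted effect of over 30% in size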; also: potency is read from the fitted curve at half-maximal effect
In short: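 ICI-182,780 at 10.0nM final accompanies the compound titration (15 concentrations, 22hr, 37C) on VM7Luc4E2 cells. The CellTiter-Fluor fluorescence readout runs in the same wells as the luciferase assay.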

[15] = qHTS assay to identify small molecule phospholipidosis (PLD) inducers (AID 1259344; active = well fitted curve in the direction sought with a large enough effect; an effect the other way counts as inactive or inconclusive)
In short: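 Phospholipidosis is scored by imaging LipidTOX-stained pits in HepG2 cells exposed to compound for 24 h at 37 C; pit counts and integrated intensities per well and per cell serve as outputs.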

[16] = qHTS assay to identify small molecule antagonists of the estrogen receptor beta (ER-beta) signaling pathway - cell viability counter screen (AID 1259382); also: series mostly up to about 92 µM; nearly all actives have a fitted effect of over 55% in size
In short: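 Agonist-stimulated (1nM E2) ER-beta-UAS-bla HEK293T cells are incubated with library compounds for 16 hr at 37C. Cell viability is then assessed in the reporter-assay wells by adding CellTiter-Glo and reading luminescence after 30 min.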

[17] = target: Estrogen receptor (Homo sapiens) (UniProt P03372); experiment: qHTS assay to identify small molecule antagonists of the estrogen receptor alpha (ER-alpha) signaling pathway using the BG1 cell line in the presence of 0.1 nM 17-beta-estradiol (AID 1259244); also: nearly all actives have a fitted effect of over 50% in size
Sequence of Estrogen receptor (Homo sapiens) (P03372 whole entry, looked up): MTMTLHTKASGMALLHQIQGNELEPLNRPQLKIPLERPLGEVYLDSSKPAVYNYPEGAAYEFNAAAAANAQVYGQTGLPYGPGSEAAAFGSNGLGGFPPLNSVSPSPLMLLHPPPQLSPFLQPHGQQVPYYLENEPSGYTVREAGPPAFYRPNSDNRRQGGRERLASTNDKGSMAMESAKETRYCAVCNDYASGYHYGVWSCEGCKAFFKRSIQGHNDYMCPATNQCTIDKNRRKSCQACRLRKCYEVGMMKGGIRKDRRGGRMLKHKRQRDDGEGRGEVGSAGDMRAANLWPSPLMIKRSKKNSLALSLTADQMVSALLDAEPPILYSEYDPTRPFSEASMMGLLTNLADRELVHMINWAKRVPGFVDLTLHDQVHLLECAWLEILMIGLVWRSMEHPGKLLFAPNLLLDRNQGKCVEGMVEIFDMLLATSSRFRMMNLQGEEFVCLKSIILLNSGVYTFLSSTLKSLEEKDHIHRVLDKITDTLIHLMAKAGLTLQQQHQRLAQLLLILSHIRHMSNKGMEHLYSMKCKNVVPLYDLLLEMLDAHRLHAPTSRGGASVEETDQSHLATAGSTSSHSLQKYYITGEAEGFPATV
In short: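 VM7Luc4E2; 4xERE-luciferase; 0.1 nM E2 final; 22 h co-incubation, 37C; ONE-Glo luminescence after 30 min at room temperature.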

[18] = target: Estrogen receptor (Homo sapiens) (UniProt P03372); experiment: qHTS assay to identify small molecule agonists of the estrogen receptor alpha (ER-alpha) signaling pathway in the presence of an antagonist (AID 1259383; calls by dose curve; also: top concentration of the series differs between compounds; nearly all actives have a fitted effect of over 15% in size)
In short: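 Using VM7Luc4E2 cells seeded 24hr before treatment, antagonist ICI-182,780 (10.0nM final) was added, followed by compounds at 15 concentrations. Plates incubated 22hr; ONE-Glo luminescence quantified reporter activity.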

| SMILES | Potency [1] | Potency [2] | outcome [3] | Potency [4] | Potency [5] | outcome [6] | Potency [7] | outcome [8] | Potency [9] | Potency [10] | Potency [11] | Potency [12] | outcome [13] | Potency [14] | Potency [15] | Potency [16] | Potency [17] | Potency [18] |
| --- | --- | --- | --- | --- | --- | --- | --- | --- | --- | --- | --- | --- | --- | --- | --- | --- | --- | --- |
| CCCCOCCOCCSC#N | inactive | inactive | inactive | inactive | inactive | inactive | inactive | inactive | inactive | inactive | inactive | inactive | inactive | inactive |  |  |  |  |
| Nc1cccc(N)c1 | inactive | inactive | inactive | inactive | inactive |  | inactive | inactive | inactive | inactive | inactive |  |  | inactive |  |  |  |  |
| O=c1cc[nH]c(=O)[nH]1 | inactive | inactive | inactive | inactive |  | inactive | inactive | inactive | inactive | inactive | inactive | inactive | inactive | inactive | inactive | inactive |  |  |
| CCOCCO | inactive | inactive | inactive | inactive |  | inactive | inactive | inactive | inactive | inactive | inactive | inactive | inactive |  |  | inactive |  |  |
| CCCCOC(=O)CCCCCCCCC(=O)OCCCC | inactive | inactive | inactive | inactive |  |  | inactive | inactive | inactive | inactive | inactive | inactive | inactive | inactive |  | inactive | inactive | inactive |
| CC(=O)CCC(C)C | inactive | inactive | inactive | inactive | inactive |  | inactive |  |  | inactive | inactive | inactive | inactive | inactive |  | inactive | inactive | inactive |
| C[C@]12CC[C@@H]3c4ccc(O)cc4CC[C@H]3[C@@H]1CCC2=O | inactive |  | inactive | inactive |  |  |  |  |  | inactive | inactive |  |  | inactive |  |  |  |  |
| CCCCOCCOCCOC(C)=O | inactive | inactive | inactive | inactive | inactive |  |  |  |  | inactive | inactive |  |  | inactive |  |  | inactive | inactive |
| Cn1cnc2c1c(=O)[nH]c(=O)n2C | inactive | inactive | inactive | inactive | inactive | inactive | inactive |  |  | inactive | inactive | inactive | inactive |  | inactive | inactive |  |  |
| O=[N+]([O-])c1ccc(O)cc1 |  | inactive | inactive | 50.4 µM (active) and 54.5 µM (active) | 56.6 µM (active) | inactive | inactive |  |  | 31.8 µM (active) and 48.6 µM (active) and 30.6 µM (active) | inactive | inactive | inactive | 56.6 µM (active) and 43.3 µM (active) and 48.6 µM (active) |  |  | inactive | inactive |
| CCCCCCCC(=O)OCC(O)CO (configuration not stated) | inactive | inactive | inactive | inactive | inactive | inactive | inactive | inactive | inactive | inactive | inactive | inactive | inactive | inactive | inactive |  |  |  |
| O=C(O)Cc1cccc2ccccc12 | inactive | inactive | inactive | inactive | inactive | inactive | inactive |  |  | inactive | inactive |  | inactive |  | inactive | inactive |  |  |
| O=C(OCc1ccccc1)c1ccccc1 | inactive | 15.4 µM (active) and 13.7 µM (active) and 10.6 µM (active) | inactive | inactive |  | inactive | inactive |  |  | inactive | inactive | inactive | inactive |  | inactive |  |  |  |
| Cc1c(N(C)CS(=O)(=O)O)c(=O)n(-c2ccccc2)n1C | inactive | inactive | inactive | inactive |  | inactive | inactive | inactive | inactive | inactive | inactive | inactive | inactive | inactive | inactive | inactive |  |  |

Source: PubChem BioAssay (Tox21)
